From PubChem BioAssay AID1159580 (chemical genetic matrix, 2015)
The campaign covered roughly 5,500 compounds. About 2,000 (36%) were called active. Not shown: some 18% with an inconclusive outcome. Rule as the data show it: active = normalized growth mostly below about 0.91 (no sharp cut-off); inconclusive = no clear call, values can overlap the other calls; inactive = mostly above about 0.92. The list shows a part of the results.

Assay: chemical genetic growth profiling, strain panel (AID 1159580);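 also: tested at 20 µM; growth read once vehicle control cultures reached saturation at 30 °C; 1 = growth at the plate median or of vehicle wells; lower values mean less growth of the strain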
Settings: growth OD

Measured: normalized growth

COc1ccc(NS(=O)(=O)c2ccc(N)cc2)nn1
inactive: S. cerevisiae deletion strains, locus YKL009W, strain mrt4, hits give low values 1 | S. cerevisiae deletion strains, locus YKL068W, hits give low values 0.997 | S. cerevisiae deletion strains, locus YKL085W, strain MDH1 (second series), hits give low values 0.999 | S. cerevisiae deletion strains, locus YKL085W, strain MDH1, hits give low values 0.999 | S. cerevisiae deletion strains, locus YKL160W, strain elf1, hits give low values 0.984 | S. cerevisiae deletion strains, locus YKL190W, strain CNB1, hits give low values 1.02 | S. cerevisiae deletion strains, locus YKR001C, strain vps1, hits give low values 0.985 | S. cerevisiae deletion strains, locus YKR026C, strain gcn3, hits give low values 1.01 | S. cerevisiae deletion strains, locus YKR091W, strain srl3, hits give low values 0.993 | S. cerevisiae deletion strains, locus YLL001W, strain dnm1, hits give low values 0.967 | S. cerevisiae deletion strains, locus YLL026W, hits give low values 0.997 | S. cerevisiae deletion strains, locus YLL041C, strain sdh2, hits give low values 0.993 | S. cerevisiae deletion strains, locus YLR027C, strain aat2, hits give low values 1 | S. cerevisiae deletion strains, locus YLR039C, strain RIC1, hits give low values 1.01 | S. cerevisiae deletion strains, locus YLR058C, strain SHM2, hits give low values 1.03 | S. cerevisiae deletion strains, locus YLR102C, strain apc9, hits give low values 0.986 | S. cerevisiae deletion strains, locus YLR113W, strain HOG1, hits give low values 1.01 | S. cerevisiae deletion strains, locus YLR221C, strain rsa3, hits give low values 0.989 | S. cerevisiae deletion strains, locus YLR258W, strain gsy2, hits give low values 0.971 | S. cerevisiae deletion strains, locus YLR262C, strain YPT6 (second series), hits give low values 1.02 | S. cerevisiae deletion strains, locus YLR262C, strain YPT6, hits give low values 1.06 | S. cerevisiae deletion strains, locus YLR268W, strain sec22, hits give low values 0.99 | S. cerevisiae deletion strains, locus YLR320W, strain mms22, hits give low values 0.961 | S. cerevisiae deletion strains, locus YLR330W, strain CHS5, hits give low values 1.01 | S. cerevisiae deletion strains, locus YLR342W, strain FKS1 (second series), hits give low values 1.01 | S. cerevisiae deletion strains, locus YLR342W, strain FKS1, hits give low values 0.963 | S. cerevisiae deletion strains, locus YLR357W, strain rsc2, hits give low values 0.945 | S. cerevisiae deletion strains, locus YLR370C, strain arc18, hits give low values 0.999 | S. cerevisiae deletion strains, locus YLR371W, strain rom2, hits give low values 0.983 | S. cerevisiae deletion strains, locus YLR384C, strain iki3, hits give low values 1.02 | S. cerevisiae deletion strains, locus YLR418C, strain cdc73, hits give low values 1 | S. cerevisiae deletion strains, locus YML016C, strain PPZ1, hits give low values 1.02 | S. cerevisiae deletion strains, locus YML032C, strain rad52, hits give low values 0.994 | S. cerevisiae deletion strains, locus YML120C, strain ndi1, hits give low values 1 | S. cerevisiae deletion strains, locus YML124C, strain tub3, hits give low values 0.994 | S. cerevisiae deletion strains, locus YMR058W, strain fet3, hits give low values 1.01 | S. cerevisiae deletion strains, locus YMR078C, strain ctf18, hits give low values 0.997 | S. cerevisiae deletion strains, locus YMR125W, strain sto1, hits give low values 1.01 | S. cerevisiae deletion strains, locus YMR129W, hits give low values 0.989 | S. cerevisiae deletion strains, locus YMR205C, strain PFK2, hits give low values 0.986 | S. cerevisiae deletion strains, locus YMR223W, strain ubp8, hits give low values 0.99 | S. cerevisiae deletion strains, locus YMR231W, strain pep5, hits give low values 0.994 | S. cerevisiae deletion strains, locus YMR307W, strain GAS1, hits give low values 1.01 | S. cerevisiae deletion strains, locus YNL067W, strain RPL9B, hits give low values 1.03 | S. cerevisiae deletion strains, locus YNL071W, strain lat1, hits give low values 1 | S. cerevisiae deletion strains, locus YNL128W, strain TEP1, hits give low values 1.02 | S. cerevisiae deletion strains, locus YNL153C, strain GIM3, hits give low values 1.04 | S. cerevisiae deletion strains, locus YNL183C, strain NPR1, hits give low values 0.935 | S. cerevisiae deletion strains, locus YNL209W, strain ssb2, hits give low values 1.01 | S. cerevisiae deletion strains, locus YNL233W, strain BNI4, hits give low values 1.03 | S. cerevisiae deletion strains, locus YNL248C, strain rpa49, hits give low values 0.994 | S. cerevisiae deletion strains, locus YNL250W, strain rad50, hits give low values 0.984 | S. cerevisiae deletion strains, locus YNL271C, strain bni1, hits give low values 0.983 | S. cerevisiae deletion strains, locus YNL298W, strain CLA4, hits give low values 0.981 | S. cerevisiae deletion strains, locus YNL307C, strain MCK1, hits give low values 0.993 | S. cerevisiae deletion strains, locus YNL322C, strain KRE1 (second series), hits give low values 0.974 | S. cerevisiae deletion strains, locus YNR049C, strain mso1, hits give low values 0.999 | S. cerevisiae deletion strains, locus YNR052C, strain pop2, hits give low values 0.987 | S. cerevisiae deletion strains, locus YOL006C, strain TOP1, hits give low values 1.09 | S. cerevisiae deletion strains, locus YOL012C, strain htz1 1.23 | S. cerevisiae deletion strains, locus YOL147C, strain pex11, hits give low values 0.99 | S. cerevisiae deletion strains, locus YOR001W, strain rrp6, hits give low values 1 | S. cerevisiae deletion strains, locus YOR061W, strain CKA2, hits give low values 1.02 | S. cerevisiae deletion strains, locus YOR069W, strain VPS5, hits give low values 1.01 | S. cerevisiae deletion strains, locus YOR070C, strain gyp1, hits give low values 1 | S. cerevisiae deletion strains, locus YOR080W, strain dia2, hits give low values 1 | S. cerevisiae deletion strains, locus YOR083W, strain WHI5, hits give low values 0.947 | S. cerevisiae deletion strains, locus YOR106W, strain vam3, hits give low values 1 | S. cerevisiae deletion strains, locus YOR136W, strain idh2, hits give low values 0.996 | S. cerevisiae deletion strains, locus YOR144C, strain elg1, hits give low values 0.992 | S. cerevisiae deletion strains, locus YOR184W, strain ser1, hits give low values 0.996 | S. cerevisiae deletion strains, locus YOR231W, strain MKK1, hits give low values 0.998 | S. cerevisiae deletion strains, locus YOR265W, strain rbl2, hits give low values 1 | S. cerevisiae deletion strains, locus YOR270C, strain vph1, hits give low values 1.05 | S. cerevisiae deletion strains, locus YOR290C, strain snf2, hits give low values 0.991 | S. cerevisiae deletion strains, locus YOR316C, strain cot1, hits give low values 0.985 | S. cerevisiae deletion strains, locus YPL051W, strain arl3, hits give low values 0.976 | S. cerevisiae deletion strains, locus YPL055C, strain LGE1, hits give low values 1.07 | S. cerevisiae deletion strains, locus YPL078C, strain atp4, hits give low values 0.994 | S. cerevisiae deletion strains, locus YPL106C, strain sse1, hits give low values 0.96 | S. cerevisiae deletion strains, locus YPL240C, strain hsp82, hits give low values 1 | S. cerevisiae deletion strains, locus YPL241C, strain CIN2, hits give low values 1.01 | S. cerevisiae deletion strains, locus YPL256C, strain CLN2, hits give low values 0.985 | S. cerevisiae deletion strains, locus YPR119W, strain clb2, hits give low values 0.997 | S. cerevisiae deletion strains, locus YPR141C, strain kar3, hits give low values 0.988 | S. cerevisiae deletion strains, locus YPR163C, strain tif3, hits give low values 0.99 | S. cerevisiae deletion strains, locus YPR167C, strain met16, hits give low values 0.992 | S. cerevisiae deletion strains, strain wtn01, hits give low values 0.986 | S. cerevisiae strains, strain wild type, hits give low values 1.01
